Measurements: PubChem BioAssay (NCI)
The panel holds about 83,000 compounds, 20% with a hit somewhere; the sample as a whole holds those more often.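 In brief: 96-well plates, 48 h treatment, single concentration, percent growth endpoint.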 Active and inactive are the calls of the source. The calls were made as follows: active = growth percent below 10; inactive = the rest.

Key:
Test in all cases: NCI-60 one-dose screen, 48 h (100 = growth as untreated, 0 = no growth, -100 = all killed)
Details in all cases: 10 µM unless noted
HCT-15 colon = tested on: HCT-15 colon
HT29 colon = tested on: HT29 colon
SNB-75 CNS = tested on: SNB-75 CNS
SNB-19 CNS = tested on: SNB-19 CNS
U251 CNS = tested on: U251 CNS
PC-3 prostate = tested on: PC-3 prostate
SK-MEL-5 melanoma = tested on: SK-MEL-5 melanoma
UACC-62 melanoma = tested on: UACC-62 melanoma
LOX IMVI melanoma = tested on: LOX IMVI melanoma
SK-MEL-28 melanoma = tested on: SK-MEL-28 melanoma
SK-MEL-2 melanoma = tested on: SK-MEL-2 melanoma
EKVX NSCLC = tested on: EKVX NSCLC
SN12C renal = tested on: SN12C renal
UO-31 renal = tested on: UO-31 renal
TK-10 renal = tested on: TK-10 renal
ACHN renal = tested on: ACHN renal
CAKI-1 renal = tested on: CAKI-1 renal
A498 renal = tested on: A498 renal
CCRF-CEM leukemia = tested on: CCRF-CEM leukemia
MOLT-4 leukemia = tested on: MOLT-4 leukemia

Measured: growth

NS(=O)(=O)c1ccc(C(=O)N=Nc2c(O)[nH]c3ccc(Cl)cc23)cc1
inactive: HCT-15 colon 99.4% | HT29 colon 99.7% | SNB-75 CNS 89% | SNB-19 CNS 91.3% | U251 CNS 99.7% | PC-3 prostate 97.4% | SK-MEL-5 melanoma 103% | UACC-62 melanoma 105% | LOX IMVI melanoma 102% | SK-MEL-28 melanoma 114% | SK-MEL-2 melanoma 105% | EKVX NSCLC 95.8% | SN12C renal 94.9% | UO-31 renal 83.8% | TK-10 renal 115% | ACHN renal 107% | CAKI-1 renal 92.6% | A498 renal 75.3% | CCRF-CEM leukemia 99.7% | MOLT-4 leukemia 107%

Cc1nn(C)c2ncnc(N/N=C/c3cccc(O)c3O)c12
active: SK-MEL-5 melanoma -41.4% | UACC-62 melanoma -8.29% | LOX IMVI melanoma 4.98% | EKVX NSCLC 6.94% | SN12C renal 7.54% | UO-31 renal -13.4% | ACHN renal 4.41% | CAKI-1 renal 6.5% | CCRF-CEM leukemia -16.7%
inactive: HCT-15 colon 28.9% | HT29 colon 62.5% | SNB-75 CNS 38.6% | SNB-19 CNS 19.7% | U251 CNS 15.7% | PC-3 prostate 35.9% | SK-MEL-28 melanoma 11.4% | SK-MEL-2 melanoma 31.5% | TK-10 renal 28.7% | A498 renal 26.6%

CCN1C(=O)N(c2ccccc2)C2NC(=S)N(/N=C/C=C/c3ccccc3OC)C21 (stereo not given)
active: HCT-15 colon 8.49% | HT29 colon 7.61% | SK-MEL-5 melanoma -14.1% | A498 renal 3.46%
inactive: SNB-75 CNS 25.2% | SNB-19 CNS 32.7% | U251 CNS 15.6% | PC-3 prostate 29.3% | UACC-62 melanoma 32.6% | LOX IMVI melanoma 15.4% | SK-MEL-28 melanoma 57.7% | SK-MEL-2 melanoma 50.8% | EKVX NSCLC 54% | SN12C renal 17.9% | UO-31 renal 34.7% | TK-10 renal 75.7% | ACHN renal 29.2% | CAKI-1 renal 19.5% | CCRF-CEM leukemia 11.4% | MOLT-4 leukemia 13.3%

COc1cc2c(c(OC)c1OC)C(=O)CC(c1cccc(C(=O)Nc3ccc(C#N)cc3)c1)O2 (stereo not given)
inactive: HCT-15 colon 63% | HT29 colon 86.4% | SNB-75 CNS 74.8% | SNB-19 CNS 89.5% | U251 CNS 94.7% | PC-3 prostate 39.2% | SK-MEL-5 melanoma 37.5% | UACC-62 melanoma 34.8% | LOX IMVI melanoma 79.6% | SK-MEL-28 melanoma 95.6% | SK-MEL-2 melanoma 74.6% | EKVX NSCLC 80.2% | SN12C renal 72.1% | UO-31 renal 52% | TK-10 renal 92.3% | ACHN renal 79.4% | CAKI-1 renal 71.6% | A498 renal 72.1% | CCRF-CEM leukemia 25%

CC1(C)N=C(N)N=C(N)N1c1ccc(S(=O)(=O)Nc2nccs2)cc1
inactive: HCT-15 colon 103% | HT29 colon 102% | SNB-75 CNS 64.9% | SNB-19 CNS 98.2% | U251 CNS 103% | PC-3 prostate 93.7% | SK-MEL-5 melanoma 106% | UACC-62 melanoma 93.6% | LOX IMVI melanoma 100% | SK-MEL-28 melanoma 106% | SK-MEL-2 melanoma 106% | EKVX NSCLC 102% | SN12C renal 95.2% | UO-31 renal 89.5% | TK-10 renal 86.1% | ACHN renal 108% | CAKI-1 renal 94.3% | A498 renal 96.2% | CCRF-CEM leukemia 101%

CC1(C)N=C(N)N=C(N)N1c1cc(Cl)ccc1Cl
inactive: HCT-15 colon 13% | HT29 colon 24.8% | SNB-75 CNS 118% | SNB-19 CNS 92.6% | U251 CNS 80% | PC-3 prostate 101% | SK-MEL-5 melanoma 98.1% | UACC-62 melanoma 88.7% | LOX IMVI melanoma 70.2% | SK-MEL-28 melanoma 106% | SK-MEL-2 melanoma 19.5% | EKVX NSCLC 99.7% | SN12C renal 90.4% | UO-31 renal 91% | TK-10 renal 94% | A498 renal 83.8% | CCRF-CEM leukemia 96.1%
active: ACHN renal -25.2% | CAKI-1 renal 9.84%

COc1ccc(C(=O)C/C(=C\c2ccc(O)c(OC)c2)C(=O)NN)cc1
inactive: HCT-15 colon 64.2% | HT29 colon 102% | SNB-75 CNS 99.6% | SNB-19 CNS 85% | U251 CNS 84.9% | PC-3 prostate 67.3% | SK-MEL-5 melanoma 75% | UACC-62 melanoma 75.8% | LOX IMVI melanoma 82.2% | SK-MEL-28 melanoma 75.6% | SK-MEL-2 melanoma 90.8% | EKVX NSCLC 94% | SN12C renal 89% | UO-31 renal 67.9% | TK-10 renal 111% | ACHN renal 85.4% | CAKI-1 renal 77.9% | A498 renal 105% | CCRF-CEM leukemia 73.8%

CCCCCc1ccc(S(=O)(=O)Nc2cc(-c3csc(NC(C)=O)n3)ccc2N2CCN(C)CC2)cc1
inactive: SNB-75 CNS 37.3% | SNB-19 CNS 74.6% | U251 CNS 12.2% | PC-3 prostate 41.2% | SK-MEL-5 melanoma 30.2% | SK-MEL-2 melanoma 81.3% | EKVX NSCLC 78.2% | SN12C renal 61.4% | UO-31 renal 49.4% | TK-10 renal 99.3% | ACHN renal 54.6% | CAKI-1 renal 64.1% | A498 renal 66.2% | CCRF-CEM leukemia 29.8% | MOLT-4 leukemia 12.4%
active: HCT-15 colon 4% | HT29 colon 5.9% | UACC-62 melanoma -56.2% | LOX IMVI melanoma -95.4% | SK-MEL-28 melanoma -80.2%

S=c1ccnc[nH]1
inactive: HCT-15 colon 103% | HT29 colon 110% | SNB-75 CNS 120% | SNB-19 CNS 102% | U251 CNS 102% | PC-3 prostate 100% | SK-MEL-5 melanoma 109% | UACC-62 melanoma 102% | LOX IMVI melanoma 96.5% | SK-MEL-28 melanoma 144% | SK-MEL-2 melanoma 96.6% | EKVX NSCLC 118% | SN12C renal 96.8% | UO-31 renal 82.5% | TK-10 renal 127% | ACHN renal 99.4% | CAKI-1 renal 104% | A498 renal 112% | CCRF-CEM leukemia 123% | MOLT-4 leukemia 107%

CC1=C2CC/C(C)=C/CC[C@]3(C)O[C@H]3CC/C(C)=C/[C@H]2OC1
inactive: HCT-15 colon 97.9% | HT29 colon 94.7% | SNB-75 CNS 86.6% | SNB-19 CNS 98.5% | U251 CNS 94.7% | PC-3 prostate 87.5% | SK-MEL-5 melanoma 108% | UACC-62 melanoma 92.1% | LOX IMVI melanoma 101% | SK-MEL-28 melanoma 96.5% | SK-MEL-2 melanoma 92.6% | EKVX NSCLC 103% | SN12C renal 95.5% | UO-31 renal 84.7% | TK-10 renal 100% | ACHN renal 90.9% | CAKI-1 renal 87% | A498 renal 97% | CCRF-CEM leukemia 84.9% | MOLT-4 leukemia 86.5%

O=C(O)CCCCCCCCCCN1C(=O)/C(=C2/C(=O)N(CC(=O)O)c3ccc(Br)cc32)SC1=S
inactive: HCT-15 colon 44.2% | HT29 colon 100% | SNB-75 CNS 92.5% | SNB-19 CNS 99.9% | U251 CNS 72% | PC-3 prostate 74.8% | SK-MEL-5 melanoma 81.2% | UACC-62 melanoma 80.3% | LOX IMVI melanoma 78.2% | SK-MEL-28 melanoma 104% | SK-MEL-2 melanoma 100% | EKVX NSCLC 97.2% | SN12C renal 86.3% | UO-31 renal 72.8% | TK-10 renal 128% | ACHN renal 84.2% | CAKI-1 renal 83.8% | A498 renal 95.2% | CCRF-CEM leukemia 71.4% | MOLT-4 leukemia 34.2%

O=C(CSc1nnnn1-c1ccccc1)Nc1ccc(Oc2ccccc2)cc1
inactive: HCT-15 colon 97.4% | HT29 colon 108% | SNB-75 CNS 101% | SNB-19 CNS 98.8% | U251 CNS 101% | PC-3 prostate 96.1% | SK-MEL-5 melanoma 103% | UACC-62 melanoma 82.3% | LOX IMVI melanoma 104% | SK-MEL-28 melanoma 100% | SK-MEL-2 melanoma 81% | EKVX NSCLC 100% | SN12C renal 88.4% | UO-31 renal 77.2% | TK-10 renal 119% | ACHN renal 99.7% | CAKI-1 renal 107% | A498 renal 103% | CCRF-CEM leukemia 114% | MOLT-4 leukemia 91.7%

O=C1Nc2ccccc2/C1=N/N1C(=O)CN(CCCl)C1=O
inactive: HCT-15 colon 105% | HT29 colon 99.1% | SNB-75 CNS 86.8% | SNB-19 CNS 97.1% | U251 CNS 102% | PC-3 prostate 99% | SK-MEL-5 melanoma 97.5% | UACC-62 melanoma 90.5% | LOX IMVI melanoma 100% | SK-MEL-28 melanoma 111% | SK-MEL-2 melanoma 103% | EKVX NSCLC 102% | SN12C renal 94.2% | UO-31 renal 86% | TK-10 renal 102% | ACHN renal 107% | CAKI-1 renal 89.1% | A498 renal 95.6% | CCRF-CEM leukemia 99.3% | MOLT-4 leukemia 99.9%

O=[N+]([O-])c1ccccc1Nc1ccc2ccccc2c1
inactive: HCT-15 colon 93.5% | HT29 colon 94.1% | SNB-75 CNS 62.9% | SNB-19 CNS 89.8% | U251 CNS 92.7% | PC-3 prostate 92.3% | SK-MEL-5 melanoma 98.6% | UACC-62 melanoma 79.5% | LOX IMVI melanoma 92.5% | SK-MEL-28 melanoma 101% | SK-MEL-2 melanoma 104% | EKVX NSCLC 87.7% | SN12C renal 98.9% | UO-31 renal 59.4% | TK-10 renal 99.7% | ACHN renal 99.2% | CAKI-1 renal 78.3% | A498 renal 59.9% | CCRF-CEM leukemia 92.3% | MOLT-4 leukemia 76.8%

N=C(N)c1ccc(-c2ccc(-c3cc(Cl)cc(Cl)c3)s2)s1
inactive: PC-3 prostate 35.6% | SK-MEL-5 melanoma 86.6% | SK-MEL-28 melanoma 33.7% | SK-MEL-2 melanoma 83.4% | A498 renal 73.6%
active: HCT-15 colon -84.8% | HT29 colon -80.1% | SNB-75 CNS 3.24% | SNB-19 CNS -61.9% | U251 CNS -86.5% | UACC-62 melanoma -74% | LOX IMVI melanoma -82.4% | EKVX NSCLC -12.2% | SN12C renal -65.4% | UO-31 renal -40.2% | TK-10 renal -26.5% | ACHN renal -54.2% | CAKI-1 renal 2.68% | CCRF-CEM leukemia -12.4% | MOLT-4 leukemia -41.9%

Oc1c(I)cc(I)cc1CN(Cc1ccccn1)Cc1ccccn1
inactive: HCT-15 colon 21.3% | HT29 colon 25.5% | SNB-75 CNS 30% | SNB-19 CNS 22.3% | PC-3 prostate 28% | SK-MEL-28 melanoma 28.5% | SK-MEL-2 melanoma 21.6% | EKVX NSCLC 13% | SN12C renal 27.3% | ACHN renal 10.4% | A498 renal 22.3%
active: U251 CNS 7% | SK-MEL-5 melanoma -33.5% | UACC-62 melanoma 3.88% | LOX IMVI melanoma 7.25% | UO-31 renal -19.2% | TK-10 renal 8.19% | CAKI-1 renal 0.0911% | CCRF-CEM leukemia 9.21% | MOLT-4 leukemia 5.38%
